# Source: the supplement of paper PMC6555819
# Columns and labels:
# Experiment in all cases: PBM binding z-score (relative to random genomic background probes); higher = stronger binding; sequences stand for … in GC…GCGATTGACAGCGTAGAATGAAGG
# [1] = system: FXR:RXRa (NR concentration 270 nM, RXRa partner concentration 90 nM)
# Summary of the method: (§1)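 Binding buffer was PBS pH 7.4 with 2% milk, 0.02% Triton X-100, 1 mM DTT, 0.2 mg/mL BSA and 0.4 mg/ml salmon testes DNA. In it, ligand-free nuclear receptor dimers were incubated 1 h on custom Agilent 4×180K protein-binding microarrays carrying double-stranded probes. Antibodies against each partner (one per run) detected binding, and z-scores were calculated against random background probes after regression normalization of scanned fluorescence.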
# [2] = system: LXRa:RXRa (NR concentration 270 nM, RXRa partner concentration 90 nM)
# Summary of the method: as §1
# [3] = system: LXRa homodimer (NR concentration 270 nM)
# Summary of the method: as §1
# [4] = system: LXRb:RXRa (NR concentration 270 nM, RXRa partner concentration 90 nM)
# Summary of the method: as §1
# [5] = system: LXRb homodimer (NR concentration 270 nM)
# Summary of the method: as §1
# [6] = system: PPARa:RXRa (NR concentration 270 nM, RXRa partner concentration 90 nM)
# Summary of the method: as §1
# [7] = system: PPARg:RXRa (NR concentration 180 nM, RXRa partner concentration 90 nM)
# Summary of the method: as §1
# [8] = system: PPARg:RXRa 270nM:90nM, anti-RXR (NR concentration 270 nM, RXRa partner concentration 90 nM)
# Summary of the method: as §1
# [9] = system: PPARg:RXRa 30nM:10nM, anti-RXR (NR concentration 30 nM, RXRa partner concentration 10 nM)
# Summary of the method: as §1
# [10] = system: PPARg:RXRa 90nM:30nM, anti-RXR (NR concentration 90 nM, RXRa partner concentration 30 nM)
# Summary of the method: as §1
# [11] = system: PPARg:RXRa DBDmut IVT, anti-RXR (DBD mutation: RXRa K156A/R161A, NR concentration 270 nM, RXRa partner concentration 90 nM)
# Summary of the method: as §1
# [12] = system: PPARg:RXRa IVT, anti-PPARg (NR concentration 270 nM, RXRa partner concentration 90 nM)
# Summary of the method: as §1
# [13] = system: PPARg DBDmut:RXRa IVT, anti-PPARg (DBD mutation: PPARg1 K132A/R137A, NR concentration 270 nM, RXRa partner concentration 90 nM)
# Summary of the method: as §1
# [14] = system: PPARg DBDmut IVT, anti-PPARg (DBD mutation: PPARg1 K132A/R137A, NR concentration 270 nM)
# Summary of the method: as §1
# [15] = system: PPARg homodimer (NR concentration 180 nM)
# Summary of the method: as §1
# [16] = system: PXR:RXRa (NR concentration 270 nM, RXRa partner concentration 90 nM)
# Summary of the method: as §1
# [17] = system: PXR homodimer (NR concentration 270 nM)
# Summary of the method: as §1
# [18] = system: RARa:RXR (NR concentration 270 nM, RXRa partner concentration 90 nM)
# Summary of the method: as §1
# [19] = system: RARa homodimer (NR concentration 270 nM)
# Summary of the method: as §1
# [20] = system: RARb:RXRa (NR concentration 270 nM, RXRa partner concentration 90 nM)
# Summary of the method: as §1
Sequence,PBM binding z-score [1],PBM binding z-score [2],PBM binding z-score [3],PBM binding z-score [4],PBM binding z-score [5],PBM binding z-score [6],PBM binding z-score [7],PBM binding z-score [8],PBM binding z-score [9],PBM binding z-score [10],PBM binding z-score [11],PBM binding z-score [12],PBM binding z-score [13],PBM binding z-score [14],PBM binding z-score [15],PBM binding z-score [16],PBM binding z-score [17],PBM binding z-score [18],PBM binding z-score [19],PBM binding z-score [20]
ATATCTAGGTAACAAGTTCAGTGAAAGAGAGGAC,0.903,1.07,0.574,0.857,0.917,3.32,5.22,4.43,2.41,4.16,6.96,6.85,2.71,2.4,1.51,1.64,1.49,0.979,1.72,1.58
CCTACTGGGACAAGGTCATTGATCAGTCAAAGCA,3.62,3.43,1.26,3.06,0.0323,4.22,4.54,4.7,1.99,3.78,3.79,4.66,-0.0252,-0.0828,2.28,3.8,1.59,3.89,0.375,3.26
CCAGACGGGTGAAAGGTAACTCAGTCTGGTACGC,0.176,0.178,-0.5,0.239,-0.986,2.87,4.88,5.6,3.4,5.98,0.482,2.35,-1,-1.51,0.107,0.559,-0.486,1.55,-0.431,0.652
CTTCCAAGGTCAAGGTCAGTGAAAGAGACTCGAA,7.44,6.06,1.86,4.85,1.61,6.31,6.43,6.37,3.11,5.13,3.34,4.97,0.569,0.303,3.58,4.76,1.05,5.07,0.686,5.83
AGTCAAAGTTCAGGACGAGGTAACGTAAAGCACG,3.82,3.74,0.999,1.93,0.286,3.46,4.47,4.95,2.17,3.94,-0.443,2.06,0.129,0.321,1.91,2.94,0.827,2.8,0.702,4.26
AGATTGAGGTTAAGATCAGGGAAACAGAATACAT,2.48,2.1,0.386,2.06,0.34,3.45,1.96,2.19,0.935,1.82,2.1,2.29,1.37,1.38,1.06,1.3,0.986,1.87,1.33,2.08
GCGACAGGGGCATCAGCAGGTTACCATAACTTAA,0.0406,0.297,-0.329,1.42,-0.683,1.33,0.386,0.0152,-0.411,-0.547,0.0717,-0.102,-1.02,-1.18,0.4,0.643,0.0793,1.08,-0.68,1.27
